# Measured values as given in PubChem BioAssay AID1159580 (chemical genetic matrix, 2015).
# About 2,000 (36%) of roughly 5,500 compounds were called active. About 18% were inconclusive and are not listed. The list shows a part of the results. Values without a mark were called inactive. Cut-off read from the data, not from the text of the source: active = normalized growth mostly below about 0.91 (no sharp cut-off); inconclusive = no clear call, values can overlap the other calls; inactive = mostly above about 0.92.
# Assay: chemical genetic growth profiling, strain panel (AID 1159580);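 note: tested at 20 µM; growth read once vehicle control cultures reached saturation at 30 °C; 1 = growth at the plate median or of vehicle wells; lower values mean less growth of the strain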
# Conditions: growth OD
structure (smiles),measurement,setting,value
CCOc1ccc(/C=C(\C)[N+](=O)[O-])cc1OC,normalized growth,"S. cerevisiae deletion strains, locus YKL193C, strain SDS22, active compounds read low",0.973
same,normalized growth,"S. cerevisiae deletion strains, locus YKL203C, strain TOR2, active compounds read low",0.489 (active)
same,normalized growth,"S. cerevisiae deletion strains, locus YLR039C, strain RIC1, active compounds read low",0.285 (active)
same,normalized growth,"S. cerevisiae deletion strains, locus YLR058C, strain SHM2 (second series), active compounds read low",0.651 (active)
same,normalized growth,"S. cerevisiae deletion strains, locus YLR085C, strain ARP6, active compounds read low",0.163 (active)
same,normalized growth,"S. cerevisiae deletion strains, locus YLR113W, strain HOG1, active compounds read low",0.203 (active)
same,normalized growth,"S. cerevisiae deletion strains, locus YLR133W, strain CKI1, active compounds read low",0.547 (active)
same,normalized growth,"S. cerevisiae deletion strains, locus YLR262C, strain YPT6, active compounds read low",0.283 (active)
same,normalized growth,"S. cerevisiae deletion strains, locus YLR403W, strain SFP1, active compounds read low",0.497 (active)
same,normalized growth,"S. cerevisiae deletion strains, locus YML070W, strain DAK1, active compounds read low",0.295 (active)
same,normalized growth,"S. cerevisiae deletion strains, locus YML094W, strain GIM5, active compounds read low",0.145 (active)
same,normalized growth,"S. cerevisiae deletion strains, locus YMR001C, strain CDC5, active compounds read low",0.967
same,normalized growth,"S. cerevisiae deletion strains, locus YMR205C, strain PFK2 (second series), active compounds read low",0.554 (active)
same,normalized growth,"S. cerevisiae deletion strains, locus YMR219W, strain ESC1, active compounds read low",0.285 (active)
same,normalized growth,"S. cerevisiae deletion strains, locus YMR263W, strain SAP30, active compounds read low",0.463 (active)
same,normalized growth,"S. cerevisiae deletion strains, locus YMR277W, strain FCP1, active compounds read low",0.973
same,normalized growth,"S. cerevisiae deletion strains, locus YNL006W, strain LST8, active compounds read low",0.976
same,normalized growth,"S. cerevisiae deletion strains, locus YNL020C, strain ARK1, active compounds read low",0.528 (active)
same,normalized growth,"S. cerevisiae deletion strains, locus YNL153C, strain GIM3, active compounds read low",0.171 (active)
same,normalized growth,"S. cerevisiae deletion strains, locus YNL161W, strain CBK1, active compounds read low",0.961
same,normalized growth,"S. cerevisiae deletion strains, locus YNL183C, strain NPR1, active compounds read low",0.359 (active)
same,normalized growth,"S. cerevisiae deletion strains, locus YNL207W, strain RIO2, active compounds read low",0.977
same,normalized growth,"S. cerevisiae deletion strains, locus YNL222W, strain SSU72, active compounds read low",0.976
same,normalized growth,"S. cerevisiae deletion strains, locus YNL298W, strain CLA4 (second series), active compounds read low",0.204 (active)
same,normalized growth,"S. cerevisiae deletion strains, locus YNL307C, strain MCK1 (second series), active compounds read low",0.364 (active)
same,normalized growth,"S. cerevisiae deletion strains, locus YNL322C, strain KRE1, active compounds read low",0.873 (active)
same,normalized growth,"S. cerevisiae deletion strains, locus YNR030W, strain Alg12, active compounds read low",0.0808 (active)
same,normalized growth,"S. cerevisiae deletion strains, locus YOL006C, strain TOP1, active compounds read low",0.0719 (active)
same,normalized growth,"S. cerevisiae deletion strains, locus YOL078W, strain AVO1, active compounds read low",0.98
same,normalized growth,"S. cerevisiae deletion strains, locus YOL136C, strain PFK27, active compounds read low",0.374 (active)
same,normalized growth,"S. cerevisiae deletion strains, locus YOR061W, strain CKA2, active compounds read low",0.571 (active)
same,normalized growth,"S. cerevisiae deletion strains, locus YOR119C, strain RIO1, active compounds read low",0.444 (active)
same,normalized growth,"S. cerevisiae deletion strains, locus YOR231W, strain MKK1, active compounds read low",0.289 (active)
same,normalized growth,"S. cerevisiae deletion strains, locus YOR329C, strain SCD5, active compounds read low",0.965
same,normalized growth,"S. cerevisiae deletion strains, locus YPL031C, strain PHO85, active compounds read low",0.409 (active)
same,normalized growth,"S. cerevisiae deletion strains, locus YPL055C, strain LGE1, active compounds read low",0.86 (active)
same,normalized growth,"S. cerevisiae deletion strains, locus YPL153C, strain RAD53, active compounds read low",0.318 (active)
same,normalized growth,"S. cerevisiae deletion strains, locus YPL204W, strain HRR25, active compounds read low",0.431 (active)
same,normalized growth,"S. cerevisiae deletion strains, locus YPL209C, strain IPL1, active compounds read low",0.968
same,normalized growth,"S. cerevisiae deletion strains, locus YPL241C, strain CIN2, active compounds read low",0.0938 (active)
same,normalized growth,"S. cerevisiae deletion strains, locus YPL256C, strain CLN2, active compounds read low",0.266 (active)
same,normalized growth,"S. cerevisiae deletion strains, locus YPR025C, strain CCL1, active compounds read low",0.969
same,normalized growth,"S. cerevisiae deletion strains, locus YPR106W, strain ISR1, active compounds read low",0.972
same,normalized growth,"S. cerevisiae deletion strains, locus YPR111W, strain DBF20, active compounds read low",0.978
same,normalized growth,"S. cerevisiae deletion strains, locus YPR135W, strain CTF4, active compounds read low",0.233 (active)
same,normalized growth,"S. cerevisiae deletion strains, strain NNK1, active compounds read low",0.975
same,normalized growth,"S. cerevisiae deletion strains, strain TSCII, active compounds read low",0.977
same,normalized growth,"S. cerevisiae strains, strain wild type, active compounds read low",0.0825 (active)
